The target of experiment [1] is T1, Ephrin type-A receptor 3 (Homo sapiens) (UniProt P29320).
T1 sequence (whole entry): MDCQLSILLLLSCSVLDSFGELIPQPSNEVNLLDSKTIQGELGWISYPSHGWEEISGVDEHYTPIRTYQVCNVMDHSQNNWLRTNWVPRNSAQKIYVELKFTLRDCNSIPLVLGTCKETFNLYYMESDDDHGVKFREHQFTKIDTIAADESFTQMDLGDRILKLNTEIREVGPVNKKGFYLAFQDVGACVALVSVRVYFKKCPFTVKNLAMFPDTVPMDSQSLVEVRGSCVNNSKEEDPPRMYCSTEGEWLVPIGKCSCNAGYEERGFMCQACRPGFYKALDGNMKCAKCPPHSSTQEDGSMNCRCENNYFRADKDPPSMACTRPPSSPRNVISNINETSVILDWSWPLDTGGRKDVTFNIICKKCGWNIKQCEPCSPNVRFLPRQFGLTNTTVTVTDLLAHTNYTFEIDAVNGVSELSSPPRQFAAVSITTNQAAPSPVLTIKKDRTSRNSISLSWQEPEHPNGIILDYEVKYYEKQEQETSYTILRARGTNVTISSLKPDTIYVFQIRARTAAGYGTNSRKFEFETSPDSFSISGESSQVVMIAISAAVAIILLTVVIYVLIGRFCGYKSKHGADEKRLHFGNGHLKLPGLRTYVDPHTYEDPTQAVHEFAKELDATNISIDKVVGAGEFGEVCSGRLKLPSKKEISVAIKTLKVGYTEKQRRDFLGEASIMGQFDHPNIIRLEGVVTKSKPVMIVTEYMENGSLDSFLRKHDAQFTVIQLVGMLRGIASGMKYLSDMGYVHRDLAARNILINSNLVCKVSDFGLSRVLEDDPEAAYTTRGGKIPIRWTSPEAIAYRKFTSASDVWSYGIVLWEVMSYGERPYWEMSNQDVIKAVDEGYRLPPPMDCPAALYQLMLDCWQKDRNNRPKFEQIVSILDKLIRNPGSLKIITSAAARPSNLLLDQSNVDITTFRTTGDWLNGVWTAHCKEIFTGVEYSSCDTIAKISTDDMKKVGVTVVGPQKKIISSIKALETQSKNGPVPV
The following applies: at 10 µM.

Experiment [2] addresses Ephrin type-A receptor 5 (Homo sapiens) (UniProt P54756). The following applies: at 10 µM.
Experiment [3] deals with Ephrin type-A receptor 7 (Homo sapiens) (UniProt Q15375). The following applies: at 10 µM.
Sequence of Ephrin type-A receptor 7 (Homo sapiens) (Q15375 28-998 limits assumed): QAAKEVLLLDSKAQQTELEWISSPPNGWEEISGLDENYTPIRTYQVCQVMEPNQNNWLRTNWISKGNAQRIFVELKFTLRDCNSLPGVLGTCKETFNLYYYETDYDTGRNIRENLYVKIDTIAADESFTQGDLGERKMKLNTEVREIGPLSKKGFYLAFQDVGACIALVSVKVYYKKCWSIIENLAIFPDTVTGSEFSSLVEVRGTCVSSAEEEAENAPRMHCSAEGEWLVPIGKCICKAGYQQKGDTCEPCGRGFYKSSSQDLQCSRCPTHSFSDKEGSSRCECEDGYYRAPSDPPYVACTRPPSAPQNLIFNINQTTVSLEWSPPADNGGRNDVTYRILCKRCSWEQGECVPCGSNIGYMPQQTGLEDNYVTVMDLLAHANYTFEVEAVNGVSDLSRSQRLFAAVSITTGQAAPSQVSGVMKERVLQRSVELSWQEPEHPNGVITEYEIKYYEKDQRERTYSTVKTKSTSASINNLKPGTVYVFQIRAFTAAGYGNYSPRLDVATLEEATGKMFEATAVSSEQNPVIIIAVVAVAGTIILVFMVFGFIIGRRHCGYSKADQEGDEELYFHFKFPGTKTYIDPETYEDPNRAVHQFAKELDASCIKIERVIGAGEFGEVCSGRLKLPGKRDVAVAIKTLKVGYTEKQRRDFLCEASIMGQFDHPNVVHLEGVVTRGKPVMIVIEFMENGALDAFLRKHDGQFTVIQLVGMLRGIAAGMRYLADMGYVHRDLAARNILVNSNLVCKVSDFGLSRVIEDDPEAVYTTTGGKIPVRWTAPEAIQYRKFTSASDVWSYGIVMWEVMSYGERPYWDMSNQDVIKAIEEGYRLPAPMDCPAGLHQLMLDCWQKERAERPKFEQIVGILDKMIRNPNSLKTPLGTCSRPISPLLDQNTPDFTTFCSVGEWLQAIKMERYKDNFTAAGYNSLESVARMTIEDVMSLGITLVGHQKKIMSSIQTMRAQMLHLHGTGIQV
Experiment [4] has as its target T2, Ephrin type-A receptor 8 (Homo sapiens) (UniProt P29322).
T2 sequence (whole entry): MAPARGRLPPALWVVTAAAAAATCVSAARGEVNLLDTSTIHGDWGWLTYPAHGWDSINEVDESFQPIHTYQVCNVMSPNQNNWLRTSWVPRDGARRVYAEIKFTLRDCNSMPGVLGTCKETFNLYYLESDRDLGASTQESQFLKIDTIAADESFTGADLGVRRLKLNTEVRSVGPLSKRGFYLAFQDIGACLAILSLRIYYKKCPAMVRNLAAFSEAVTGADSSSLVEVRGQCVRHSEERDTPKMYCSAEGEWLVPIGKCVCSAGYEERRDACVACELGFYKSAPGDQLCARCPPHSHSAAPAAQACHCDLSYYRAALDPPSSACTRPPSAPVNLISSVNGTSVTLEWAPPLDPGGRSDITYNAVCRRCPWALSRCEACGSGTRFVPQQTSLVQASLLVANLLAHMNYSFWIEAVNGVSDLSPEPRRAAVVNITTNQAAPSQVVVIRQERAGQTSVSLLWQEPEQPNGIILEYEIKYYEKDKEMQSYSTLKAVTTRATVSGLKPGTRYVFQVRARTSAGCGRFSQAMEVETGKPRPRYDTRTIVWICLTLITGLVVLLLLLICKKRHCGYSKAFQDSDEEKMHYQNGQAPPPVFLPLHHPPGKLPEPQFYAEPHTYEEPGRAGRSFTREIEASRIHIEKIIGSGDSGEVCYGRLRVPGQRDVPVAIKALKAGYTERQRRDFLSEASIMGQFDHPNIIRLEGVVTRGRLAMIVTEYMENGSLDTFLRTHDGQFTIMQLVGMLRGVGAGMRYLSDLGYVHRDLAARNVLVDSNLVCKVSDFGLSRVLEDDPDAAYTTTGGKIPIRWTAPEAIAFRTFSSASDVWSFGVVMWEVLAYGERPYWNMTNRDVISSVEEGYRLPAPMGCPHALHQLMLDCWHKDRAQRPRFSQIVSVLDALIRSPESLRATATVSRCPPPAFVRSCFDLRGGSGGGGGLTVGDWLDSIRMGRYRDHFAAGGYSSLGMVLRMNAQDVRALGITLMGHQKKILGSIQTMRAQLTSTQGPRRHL
The following applies: at 1 µM.

The target in experiment [5] is T2, Ephrin type-A receptor 8 (Homo sapiens). The following applies: at 10 µM.
The target in experiment [6] is T3, Ephrin type-B receptor 1 (Homo sapiens) (UniProt P54762).
T3 sequence (whole entry): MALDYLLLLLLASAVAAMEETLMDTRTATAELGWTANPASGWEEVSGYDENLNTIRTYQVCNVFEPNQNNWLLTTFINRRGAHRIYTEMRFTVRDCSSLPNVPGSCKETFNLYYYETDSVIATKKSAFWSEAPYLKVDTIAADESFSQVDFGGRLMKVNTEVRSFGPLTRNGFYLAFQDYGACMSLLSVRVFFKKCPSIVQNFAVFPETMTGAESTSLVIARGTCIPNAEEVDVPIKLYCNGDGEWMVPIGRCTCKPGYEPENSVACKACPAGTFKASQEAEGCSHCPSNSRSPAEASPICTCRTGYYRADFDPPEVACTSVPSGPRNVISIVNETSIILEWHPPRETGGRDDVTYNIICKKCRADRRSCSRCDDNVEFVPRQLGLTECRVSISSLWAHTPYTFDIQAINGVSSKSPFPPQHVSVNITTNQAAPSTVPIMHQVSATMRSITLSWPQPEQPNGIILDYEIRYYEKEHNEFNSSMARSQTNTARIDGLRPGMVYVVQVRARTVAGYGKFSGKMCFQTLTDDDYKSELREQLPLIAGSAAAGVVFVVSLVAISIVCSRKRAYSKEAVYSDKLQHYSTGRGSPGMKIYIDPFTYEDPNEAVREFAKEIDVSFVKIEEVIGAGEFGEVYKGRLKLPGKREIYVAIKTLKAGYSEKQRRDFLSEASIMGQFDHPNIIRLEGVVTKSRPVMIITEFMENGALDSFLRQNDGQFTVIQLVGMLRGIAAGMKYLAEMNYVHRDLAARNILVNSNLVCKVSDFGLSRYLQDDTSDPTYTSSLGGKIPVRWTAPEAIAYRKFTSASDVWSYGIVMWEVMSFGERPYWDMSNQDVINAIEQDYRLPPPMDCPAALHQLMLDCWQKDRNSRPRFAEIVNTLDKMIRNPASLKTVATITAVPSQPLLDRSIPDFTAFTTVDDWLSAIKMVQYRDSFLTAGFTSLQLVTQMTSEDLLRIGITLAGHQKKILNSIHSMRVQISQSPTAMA
The following applies: at 1 µM.

For experiment [7], the target named is T3, Ephrin type-B receptor 1 (Homo sapiens). Conditions: at 10 µM.
The target in experiment [8] is T4, Ephrin type-B receptor 3 (Homo sapiens) (UniProt P54753).
T4 sequence (whole entry): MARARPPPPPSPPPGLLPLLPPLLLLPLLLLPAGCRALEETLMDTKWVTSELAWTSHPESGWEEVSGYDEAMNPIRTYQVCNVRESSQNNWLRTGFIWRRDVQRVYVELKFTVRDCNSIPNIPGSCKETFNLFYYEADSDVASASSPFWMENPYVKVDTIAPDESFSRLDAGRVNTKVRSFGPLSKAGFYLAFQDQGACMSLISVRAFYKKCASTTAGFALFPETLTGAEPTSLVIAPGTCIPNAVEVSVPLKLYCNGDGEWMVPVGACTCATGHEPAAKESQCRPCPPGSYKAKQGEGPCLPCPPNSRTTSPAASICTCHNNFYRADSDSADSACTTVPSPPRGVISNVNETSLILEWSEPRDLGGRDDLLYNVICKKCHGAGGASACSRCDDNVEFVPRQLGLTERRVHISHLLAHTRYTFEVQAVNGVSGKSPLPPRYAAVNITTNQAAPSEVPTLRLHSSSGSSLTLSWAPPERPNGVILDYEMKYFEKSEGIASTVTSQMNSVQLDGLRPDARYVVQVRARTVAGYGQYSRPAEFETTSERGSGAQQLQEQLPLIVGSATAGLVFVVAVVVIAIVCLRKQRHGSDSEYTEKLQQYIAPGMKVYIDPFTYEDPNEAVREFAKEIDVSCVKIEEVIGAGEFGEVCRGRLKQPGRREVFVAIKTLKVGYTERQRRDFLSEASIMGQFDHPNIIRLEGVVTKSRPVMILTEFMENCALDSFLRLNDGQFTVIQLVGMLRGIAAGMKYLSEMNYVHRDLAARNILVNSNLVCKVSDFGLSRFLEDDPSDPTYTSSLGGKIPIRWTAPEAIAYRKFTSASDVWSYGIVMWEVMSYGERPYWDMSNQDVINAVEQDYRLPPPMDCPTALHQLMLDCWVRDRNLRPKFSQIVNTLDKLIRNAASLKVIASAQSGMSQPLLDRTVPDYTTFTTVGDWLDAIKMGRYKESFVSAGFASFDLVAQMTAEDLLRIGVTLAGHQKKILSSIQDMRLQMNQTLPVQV
The following applies: at 10 µM.

The target in experiment [9] is Receptor tyrosine-protein kinase erbB-4 (Homo sapiens) (UniProt Q15303). Conditions: at 1 µM.
Sequence of Receptor tyrosine-protein kinase erbB-4 (Homo sapiens) (Q15303 whole entry): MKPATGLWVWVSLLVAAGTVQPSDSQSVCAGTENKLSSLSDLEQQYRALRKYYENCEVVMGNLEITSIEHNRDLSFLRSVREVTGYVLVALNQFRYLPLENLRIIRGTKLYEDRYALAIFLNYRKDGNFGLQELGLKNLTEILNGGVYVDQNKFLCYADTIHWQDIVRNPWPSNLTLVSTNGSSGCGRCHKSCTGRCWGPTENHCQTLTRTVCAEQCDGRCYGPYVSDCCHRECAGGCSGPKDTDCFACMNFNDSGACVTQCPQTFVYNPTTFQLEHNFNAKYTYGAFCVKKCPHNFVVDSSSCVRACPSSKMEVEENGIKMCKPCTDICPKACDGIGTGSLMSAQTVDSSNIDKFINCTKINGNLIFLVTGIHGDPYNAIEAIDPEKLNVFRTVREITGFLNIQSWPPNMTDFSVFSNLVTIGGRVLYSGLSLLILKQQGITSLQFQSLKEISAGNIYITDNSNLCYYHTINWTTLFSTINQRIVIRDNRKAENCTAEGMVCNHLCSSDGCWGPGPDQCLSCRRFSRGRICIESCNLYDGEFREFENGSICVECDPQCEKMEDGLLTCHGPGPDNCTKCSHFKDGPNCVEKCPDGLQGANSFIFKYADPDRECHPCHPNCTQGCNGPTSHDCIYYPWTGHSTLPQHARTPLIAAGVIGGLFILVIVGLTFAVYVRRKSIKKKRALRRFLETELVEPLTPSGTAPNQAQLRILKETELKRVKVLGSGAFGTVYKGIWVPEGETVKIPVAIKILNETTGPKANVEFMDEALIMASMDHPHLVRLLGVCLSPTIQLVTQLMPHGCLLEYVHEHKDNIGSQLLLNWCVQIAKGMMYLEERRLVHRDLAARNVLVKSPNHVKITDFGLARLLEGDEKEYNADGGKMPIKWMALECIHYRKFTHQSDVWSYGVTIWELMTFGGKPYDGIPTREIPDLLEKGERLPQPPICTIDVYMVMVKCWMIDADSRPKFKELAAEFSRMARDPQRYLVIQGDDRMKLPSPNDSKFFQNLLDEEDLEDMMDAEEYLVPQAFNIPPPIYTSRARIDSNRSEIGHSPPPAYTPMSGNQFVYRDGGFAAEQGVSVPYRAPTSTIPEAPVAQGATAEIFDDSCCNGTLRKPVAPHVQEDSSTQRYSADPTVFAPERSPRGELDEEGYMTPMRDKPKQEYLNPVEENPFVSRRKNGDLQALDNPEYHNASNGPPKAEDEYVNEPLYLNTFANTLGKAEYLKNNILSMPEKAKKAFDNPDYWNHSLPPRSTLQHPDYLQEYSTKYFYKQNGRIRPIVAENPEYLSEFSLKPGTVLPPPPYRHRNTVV

One compound from ChEMBL document CHEMBL2218924, “A broad activity screen in support of a chemogenomic map for kinase signalling research and drug discovery” (Biochem J, 2013) can be followed below.

The term residual activity denotes the signal under treatment as a percentage of the control signal.

Sequence of Ephrin type-A receptor 5 (Homo sapiens) (P54756 whole entry): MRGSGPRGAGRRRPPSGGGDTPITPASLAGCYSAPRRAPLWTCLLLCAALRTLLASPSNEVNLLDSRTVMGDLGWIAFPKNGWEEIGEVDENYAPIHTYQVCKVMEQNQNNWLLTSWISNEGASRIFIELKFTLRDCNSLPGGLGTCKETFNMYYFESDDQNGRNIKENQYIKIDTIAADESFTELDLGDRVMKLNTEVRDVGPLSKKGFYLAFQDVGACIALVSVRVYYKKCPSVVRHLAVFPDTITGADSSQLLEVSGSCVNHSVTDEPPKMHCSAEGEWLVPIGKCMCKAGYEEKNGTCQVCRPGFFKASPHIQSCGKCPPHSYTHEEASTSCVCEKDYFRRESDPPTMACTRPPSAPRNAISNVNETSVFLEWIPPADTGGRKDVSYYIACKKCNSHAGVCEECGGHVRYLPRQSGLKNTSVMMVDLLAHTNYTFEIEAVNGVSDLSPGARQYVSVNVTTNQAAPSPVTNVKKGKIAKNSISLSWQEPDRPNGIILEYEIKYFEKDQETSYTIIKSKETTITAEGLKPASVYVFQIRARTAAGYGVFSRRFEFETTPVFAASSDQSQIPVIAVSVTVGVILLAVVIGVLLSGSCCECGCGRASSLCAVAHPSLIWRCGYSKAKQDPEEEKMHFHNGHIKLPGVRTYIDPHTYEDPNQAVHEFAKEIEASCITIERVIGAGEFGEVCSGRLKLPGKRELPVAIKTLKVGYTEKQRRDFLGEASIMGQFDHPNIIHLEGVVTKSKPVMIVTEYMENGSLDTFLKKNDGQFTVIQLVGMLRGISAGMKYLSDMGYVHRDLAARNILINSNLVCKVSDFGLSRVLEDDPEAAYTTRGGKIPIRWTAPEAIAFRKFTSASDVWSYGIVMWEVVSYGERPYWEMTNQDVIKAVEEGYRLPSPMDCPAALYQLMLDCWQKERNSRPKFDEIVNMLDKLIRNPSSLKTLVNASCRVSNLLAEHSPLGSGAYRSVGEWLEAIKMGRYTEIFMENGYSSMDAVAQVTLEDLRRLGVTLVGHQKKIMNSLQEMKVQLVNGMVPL

`Cc1cncc2cccc(S(=O)(=O)N3CCCN(C(=O)CN)C[C@H]3C)c12`: the residual activity in experiment [1] was 50%; in experiment [2] it was 83%; in experiment [3], 66%; in experiment [4], 98%; in [5] it was 85%; in experiment [6], 75%. The residual activity turned out to be 31% in [7], 128% in [8] and 89% in experiment [9].
